# Experimental data as given in ChEMBL document CHEMBL3988442, “University of Dundee, Small-Polar-MMV Screening Library” (2021).
# For some of these results: Entries with a potency or affinity are not part of this list.
# Legend:
# Design in all cases: scale not given: direction of the effect not stated beside the values
# [1] = biological target: Protein translocase subunit SecA (Escherichia coli (strain K12)) (UniProt P10408); assay: Assay to Identify E. coli SecA ATPase Inhibitors; assay type: functional; conditions: 30 µM
# Chain of Protein translocase subunit SecA (Escherichia coli (strain K12)) (P10408 whole entry): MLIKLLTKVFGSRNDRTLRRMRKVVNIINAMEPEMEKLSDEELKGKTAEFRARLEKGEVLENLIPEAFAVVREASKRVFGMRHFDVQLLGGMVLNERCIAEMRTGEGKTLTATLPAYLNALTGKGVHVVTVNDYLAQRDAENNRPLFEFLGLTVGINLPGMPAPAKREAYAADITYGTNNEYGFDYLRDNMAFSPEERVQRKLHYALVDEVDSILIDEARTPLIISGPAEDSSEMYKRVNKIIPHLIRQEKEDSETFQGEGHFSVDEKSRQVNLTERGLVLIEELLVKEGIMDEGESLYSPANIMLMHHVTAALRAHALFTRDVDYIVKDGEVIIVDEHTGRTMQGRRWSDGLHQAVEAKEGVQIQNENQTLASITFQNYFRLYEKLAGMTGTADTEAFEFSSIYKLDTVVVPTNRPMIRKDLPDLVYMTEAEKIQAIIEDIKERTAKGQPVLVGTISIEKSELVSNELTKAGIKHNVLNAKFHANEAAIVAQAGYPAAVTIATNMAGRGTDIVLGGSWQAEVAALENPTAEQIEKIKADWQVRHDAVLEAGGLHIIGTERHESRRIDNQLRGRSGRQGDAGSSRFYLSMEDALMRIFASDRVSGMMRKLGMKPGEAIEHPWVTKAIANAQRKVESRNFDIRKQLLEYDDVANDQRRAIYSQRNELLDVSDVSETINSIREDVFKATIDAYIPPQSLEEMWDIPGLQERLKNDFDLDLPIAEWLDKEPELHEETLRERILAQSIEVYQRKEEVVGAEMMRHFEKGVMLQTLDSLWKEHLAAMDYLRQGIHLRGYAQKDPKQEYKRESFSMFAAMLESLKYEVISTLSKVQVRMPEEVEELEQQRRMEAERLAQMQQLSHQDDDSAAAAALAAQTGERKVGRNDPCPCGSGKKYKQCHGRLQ
# [2] = biological target: T1, Ubiquitin-activating enzyme e1, putative (Leishmania donovani (strain BPK282A1)) (UniProt E9BSI1); assay: Leishmania donovani Ubiquitin Activating Enzyme (LdE1); assay type: functional; conditions: 30 µM
# T1 sequence (whole entry): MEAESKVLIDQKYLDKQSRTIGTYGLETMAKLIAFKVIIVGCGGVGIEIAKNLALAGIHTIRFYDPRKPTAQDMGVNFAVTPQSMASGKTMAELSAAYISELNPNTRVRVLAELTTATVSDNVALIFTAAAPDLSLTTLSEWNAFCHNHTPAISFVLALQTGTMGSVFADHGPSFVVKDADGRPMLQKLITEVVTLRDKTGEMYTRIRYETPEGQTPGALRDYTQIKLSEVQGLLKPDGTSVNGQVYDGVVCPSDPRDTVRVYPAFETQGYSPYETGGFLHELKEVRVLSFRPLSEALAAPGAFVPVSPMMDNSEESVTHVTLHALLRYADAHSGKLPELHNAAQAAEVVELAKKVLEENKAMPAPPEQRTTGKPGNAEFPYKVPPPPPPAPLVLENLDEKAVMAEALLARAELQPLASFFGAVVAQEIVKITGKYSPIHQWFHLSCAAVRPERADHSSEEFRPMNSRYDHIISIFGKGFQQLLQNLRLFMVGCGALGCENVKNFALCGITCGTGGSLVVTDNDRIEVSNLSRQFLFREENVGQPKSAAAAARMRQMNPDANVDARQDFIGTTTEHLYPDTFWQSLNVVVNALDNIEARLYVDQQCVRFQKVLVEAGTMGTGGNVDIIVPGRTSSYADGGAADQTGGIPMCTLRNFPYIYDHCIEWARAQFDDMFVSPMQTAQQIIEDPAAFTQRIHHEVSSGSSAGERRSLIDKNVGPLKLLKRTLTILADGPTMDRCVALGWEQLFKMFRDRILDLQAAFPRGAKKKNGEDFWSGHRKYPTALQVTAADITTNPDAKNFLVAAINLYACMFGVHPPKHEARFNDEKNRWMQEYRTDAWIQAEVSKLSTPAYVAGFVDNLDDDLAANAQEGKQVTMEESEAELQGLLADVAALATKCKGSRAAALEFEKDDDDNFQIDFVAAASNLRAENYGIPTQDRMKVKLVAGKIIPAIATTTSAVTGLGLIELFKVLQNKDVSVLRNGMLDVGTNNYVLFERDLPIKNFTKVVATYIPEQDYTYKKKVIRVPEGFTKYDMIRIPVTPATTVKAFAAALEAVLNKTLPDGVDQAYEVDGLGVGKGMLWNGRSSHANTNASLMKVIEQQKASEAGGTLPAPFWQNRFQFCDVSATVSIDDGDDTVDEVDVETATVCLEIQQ
# [3] = biological target: AMP-activated protein kinase, AMPK (Homo sapiens) (UniProt P54646+O43741+P54619+Q9UGJ0+Q9Y478+Q13131+Q9UGI9); assay: AMP-dependent Kinase enzyme assay. An in vitro enzyme assay that detects ADP turnover that is directly proportional to AMPK activity. This uses naive AMPK that is activated during the assay with MK-8722; assay type: functional; conditions: 30 µM
# [4] = biological target: Sialic acid-binding Ig-like lectin 9 (Homo sapiens) (UniProt Q9Y336); assay: Hs-Siglec9 ALPHAscreen SOP 20170721; conditions: 10 µM
# Chain of Sialic acid-binding Ig-like lectin 9 (Homo sapiens) (Q9Y336 whole entry): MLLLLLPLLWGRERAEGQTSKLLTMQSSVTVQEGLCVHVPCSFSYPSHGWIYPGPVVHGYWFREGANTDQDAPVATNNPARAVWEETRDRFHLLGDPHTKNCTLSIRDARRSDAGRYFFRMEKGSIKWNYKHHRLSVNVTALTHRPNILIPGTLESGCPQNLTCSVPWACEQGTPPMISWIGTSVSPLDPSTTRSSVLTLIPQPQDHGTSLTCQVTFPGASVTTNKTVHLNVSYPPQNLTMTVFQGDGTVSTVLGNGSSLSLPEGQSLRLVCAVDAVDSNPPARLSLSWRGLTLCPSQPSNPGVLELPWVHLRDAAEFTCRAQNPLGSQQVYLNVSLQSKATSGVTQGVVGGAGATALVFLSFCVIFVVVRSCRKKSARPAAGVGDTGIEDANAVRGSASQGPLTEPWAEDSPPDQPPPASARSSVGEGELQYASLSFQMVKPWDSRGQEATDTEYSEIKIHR
# [5] = test system: Trypanosoma cruzi; assay: Trypanosoma cruzi phosphomannomutase and mannose-1-phosphate guanylyltransferase assay; assay type: functional; conditions: 10 µM
# [6] = biological target: T2, Arginase-2, mitochondrial (Homo sapiens) (UniProt P78540); assay: in vitro enzyme assay to detect the production of urea directly proportional to the activity of Arginase II; assay type: functional; conditions: 33.3 µM; also: in the data most compounds retested in dose-response had high values
# T2 sequence (whole entry): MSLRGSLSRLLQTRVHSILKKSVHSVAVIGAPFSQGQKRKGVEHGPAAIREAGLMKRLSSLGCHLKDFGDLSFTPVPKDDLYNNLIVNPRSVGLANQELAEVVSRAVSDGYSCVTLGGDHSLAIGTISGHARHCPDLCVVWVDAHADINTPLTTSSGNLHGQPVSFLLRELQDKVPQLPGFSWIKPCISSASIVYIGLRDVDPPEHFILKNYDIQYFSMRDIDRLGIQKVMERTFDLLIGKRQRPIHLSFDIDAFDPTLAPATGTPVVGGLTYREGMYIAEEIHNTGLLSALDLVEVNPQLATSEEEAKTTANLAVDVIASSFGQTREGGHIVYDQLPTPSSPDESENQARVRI
# [7] = biological target: T3, Proteasome subunit beta (Trypanosoma cruzi) (UniProt O96673); assay: Trypanosoma cruzi proteasome chymotrypsin-like activity (TcProtChymo) assay.; also: in the data most compounds retested in dose-response had high values; assay type: functional; conditions: 9.37 µM
# T3 sequence (whole entry): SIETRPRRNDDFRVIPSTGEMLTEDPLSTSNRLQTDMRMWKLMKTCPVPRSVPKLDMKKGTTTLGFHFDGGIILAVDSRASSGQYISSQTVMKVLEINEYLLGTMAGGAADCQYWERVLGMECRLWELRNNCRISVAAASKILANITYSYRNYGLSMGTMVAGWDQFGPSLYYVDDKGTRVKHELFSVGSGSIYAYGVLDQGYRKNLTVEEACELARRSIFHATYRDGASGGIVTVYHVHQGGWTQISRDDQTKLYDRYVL
# [8] = species on record: Homo sapiens; assay: To identify inhibition of the IFN signalling (Jak-Stat) pathway via expression of an eGFP reporter gene under the control of an IFN-stimulated response element (ISRE) containing MxA promoter.; assay type: functional; conditions: 30 µM
# [9] = biological target: T4, Tyrosyl-tRNA synthetase, putative (Trypanosoma cruzi (strain CL Brener)) (UniProt Q4DSP6); assay: Trypanosoma cruzi tyrosyl tRNA synthetase (TcYRS) _High Tyrosine SOP; assay type: functional; conditions: 30 µM; also: in the data most compounds retested in dose-response had high values
# T4 sequence (whole entry): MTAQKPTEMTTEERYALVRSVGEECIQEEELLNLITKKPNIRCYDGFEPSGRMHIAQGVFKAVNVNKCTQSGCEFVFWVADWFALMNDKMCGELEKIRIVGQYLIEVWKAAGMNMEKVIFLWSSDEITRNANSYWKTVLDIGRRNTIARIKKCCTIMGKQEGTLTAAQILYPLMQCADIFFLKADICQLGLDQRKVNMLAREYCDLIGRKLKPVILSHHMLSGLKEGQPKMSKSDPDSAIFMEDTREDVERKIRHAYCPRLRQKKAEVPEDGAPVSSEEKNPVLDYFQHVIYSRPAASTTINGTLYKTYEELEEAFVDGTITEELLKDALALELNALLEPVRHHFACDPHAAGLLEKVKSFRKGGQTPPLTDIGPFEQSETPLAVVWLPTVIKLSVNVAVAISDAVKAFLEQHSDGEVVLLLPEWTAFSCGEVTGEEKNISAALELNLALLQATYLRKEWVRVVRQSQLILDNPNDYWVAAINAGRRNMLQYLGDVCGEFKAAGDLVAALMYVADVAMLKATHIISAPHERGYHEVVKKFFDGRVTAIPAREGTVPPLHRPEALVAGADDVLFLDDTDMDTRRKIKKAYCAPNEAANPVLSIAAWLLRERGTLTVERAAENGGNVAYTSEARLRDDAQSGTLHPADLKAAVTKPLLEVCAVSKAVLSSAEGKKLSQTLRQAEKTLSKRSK
# [10] = biological target: T4, Tyrosyl-tRNA synthetase, putative (Trypanosoma cruzi (strain CL Brener)); assay: Trypanosoma cruzi tyrosyl tRNA synthetase (TcYRS) SOP; assay type: functional; conditions: 30 µM
# [11] = biological target: Chromo domain-containing protein 1 (Saccharomyces cerevisiae (strain ATCC 204508 / S288c) (Baker's yeast)) (UniProt P32657); assay: ScCHD-1 Enzyme Inhibition Assay; assay type: functional; conditions: 30 µM; also: in the data most compounds retested in dose-response had high values
# Chain of Chromo domain-containing protein 1 (Saccharomyces cerevisiae (strain ATCC 204508 / S288c) (Baker's yeast)) (P32657 whole entry, the tested form may be a part): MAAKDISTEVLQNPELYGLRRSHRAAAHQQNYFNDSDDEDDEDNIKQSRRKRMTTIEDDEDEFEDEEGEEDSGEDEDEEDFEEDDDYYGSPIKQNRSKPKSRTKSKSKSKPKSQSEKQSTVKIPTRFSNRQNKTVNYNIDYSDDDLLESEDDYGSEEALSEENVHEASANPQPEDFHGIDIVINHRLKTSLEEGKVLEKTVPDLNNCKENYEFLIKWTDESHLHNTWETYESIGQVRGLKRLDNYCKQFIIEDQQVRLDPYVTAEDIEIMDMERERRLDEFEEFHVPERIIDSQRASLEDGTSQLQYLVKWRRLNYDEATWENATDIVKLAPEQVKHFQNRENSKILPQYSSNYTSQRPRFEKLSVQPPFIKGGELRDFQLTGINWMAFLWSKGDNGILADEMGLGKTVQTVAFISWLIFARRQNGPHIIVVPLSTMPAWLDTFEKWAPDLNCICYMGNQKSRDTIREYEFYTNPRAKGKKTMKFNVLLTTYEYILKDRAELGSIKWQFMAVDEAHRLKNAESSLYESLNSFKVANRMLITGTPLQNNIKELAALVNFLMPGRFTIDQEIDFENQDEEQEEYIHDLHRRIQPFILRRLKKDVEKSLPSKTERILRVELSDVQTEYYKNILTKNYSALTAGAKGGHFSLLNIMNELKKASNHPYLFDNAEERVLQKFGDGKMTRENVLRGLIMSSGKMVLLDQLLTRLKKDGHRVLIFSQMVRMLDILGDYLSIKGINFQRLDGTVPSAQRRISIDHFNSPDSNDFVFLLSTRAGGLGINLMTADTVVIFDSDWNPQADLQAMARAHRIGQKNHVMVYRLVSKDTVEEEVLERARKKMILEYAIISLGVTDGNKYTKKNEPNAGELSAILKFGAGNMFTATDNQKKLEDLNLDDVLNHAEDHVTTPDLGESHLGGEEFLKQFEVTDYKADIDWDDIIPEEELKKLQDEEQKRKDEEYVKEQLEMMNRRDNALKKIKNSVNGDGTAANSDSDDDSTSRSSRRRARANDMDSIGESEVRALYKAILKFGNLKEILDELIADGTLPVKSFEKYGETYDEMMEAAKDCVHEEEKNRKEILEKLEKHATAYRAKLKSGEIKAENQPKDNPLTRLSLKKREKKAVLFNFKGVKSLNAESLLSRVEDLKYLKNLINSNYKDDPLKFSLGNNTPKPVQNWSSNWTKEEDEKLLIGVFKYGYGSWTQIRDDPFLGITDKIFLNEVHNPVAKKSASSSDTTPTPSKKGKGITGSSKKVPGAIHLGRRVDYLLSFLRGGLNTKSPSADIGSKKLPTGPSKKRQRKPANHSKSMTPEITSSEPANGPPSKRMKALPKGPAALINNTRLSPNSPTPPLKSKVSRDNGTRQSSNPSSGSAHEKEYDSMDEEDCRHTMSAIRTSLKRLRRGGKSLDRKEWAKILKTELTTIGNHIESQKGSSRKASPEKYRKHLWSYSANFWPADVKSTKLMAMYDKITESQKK
SMILES,Percent Effect [1] [%],Percent Effect [2] [%],Percent Effect [3] [%],Percent Effect [4] [%],Percent Effect [5] [%],Percent Effect [6] [%],Percent Effect [7] [%],Percent Effect [8] [%],Percent Effect [9] [%],Percent Effect [10] [%],Percent Effect [11] [%]
COc1ccc2c(c1)C1(CCN(Cc3ccncc3)CC1)N(C)CC2,-3.01,7.79,2.38,7.8,-3.06,0.645,14.4,-6.76,0,3.85,-8.34
CC(C)N(C)Cc1cn2c(n1)CN(C(=O)Cc1ccsc1)CC2,-5.71,2.74,3.83,1.25,-2.78,-2,7.28,-1.74,5.21,6.17,-0.437
CN(C)C(=O)N1CCC2(CCCN(Cc3cnn(C)c3)C2)C1 (stereo not given),-3.04,0,12,1.42,-2.83,0.955,19,-3.73,1.08,5.13,-0.435
Cc1cccc(CN2CCc3ncnc(C)c3CC2)n1,1.12,8.22,5.73,7.82,-5.75,-0.798,13.4,4.7,-1.04,8.64,-4.79
Cc1ccccc1CC1(CO)CCCN(c2ncccc2C#N)C1 (stereo not given),-2.63,0,3.1,0.621,-5.21,1.43,17.1,27.8,3.7,7.32,-1.78
CCS(=O)(=O)N1CCC2(CCCN(Cc3cc(OC)ccc3F)C2)C1 (stereo not given),-4.17,6.94,-5.98,-4.29,-2.23,0.883,14.6,16.9,6.32,7.69,-4.39
CCc1nc(CN2CCCC(N(C)Cc3cnc(C)s3)C2)no1 (stereo not given),-0.97,-5.48,-1.7,3.08,0.979,0.455,18.8,-15.8,2.15,0,-0.829
CSc1ncccc1C(=O)N1C[C@H]2CC[C@@H]1CN(c1cnccn1)C2,-6.82,7.79,4.77,7.96,-3.44,-29,10.5,-1.66,5.38,8.64,0.924
Cc1nc(CN2CCCC(N(C)CCc3cccs3)C2)no1 (stereo not given),-2.72,12.5,-8.86,8.38,-1.65,2.21,11.4,10.9,7.37,2.56,-2.19
CCn1cnnc1CNC(=O)N1CCCN(C(C)=O)CC1,-6.81,15.6,-0.601,0.0707,0.881,4.84,12.7,1.78,10.5,25.9,-20.1
Cc1occc1C(=O)Nc1ccnc(OC2CCOC2)c1 (stereo not given),-0.474,6.94,-7.48,6.54,4.57,7.95,14.7,3.88,-2.1,2.56,-2.37
Cc1cc(C(F)(F)F)c2c(C3CCN(S(=O)(=O)N(C)C)CC3)noc2n1,-2.53,12.2,6.65,11.8,-0.395,1.62,6.55,3.27,6.45,16.9,-15.2
CCn1nc(C)c(CNC(=O)c2cn(CCC3CCCCN3)nn2)c1C (stereo not given),-5.31,2.67,0.29,4.73,1.27,5.21,9.77,-25.2,7.1,16.1,-5.55
CC(NC(=O)NCCCN(C)C)c1ccc2c(c1)CCC(=O)N2 (stereo not given),-3.72,13,0.292,-0.949,10.1,-6.05,15,-16.2,8.74,21.9,-6.2
Cc1cc(C)n(C2CN(CC(O)c3ccc4c(c3)OCO4)C2)n1 (stereo not given),-2.6,-13,0.139,7.69,3.37,-2.85,4.56,26.7,15.5,12.2,-2.01
O=C(CN1CCC(c2cccc(F)c2)C1)NCc1ccco1 (stereo not given),-1.81,21.1,4.1,-1.87,6.01,-1.53,14.4,27.6,7.35,24.4,-8.76
Cc1cc(F)cc(S(=O)(=O)NCCCN2CCC(O)CC2)c1,1.42,15.6,0.172,0.431,-0.688,5.52,14.6,10.8,7.53,23.5,1.36
CC(Cc1ccco1)NC(=O)Nc1cnn(CC(N)=O)c1 (stereo not given),1.02,6.33,5.31,0.769,-6.67,2.8,11,9.49,4.17,7.59,-2.83
CN(C)S(=O)(=O)N1CCC2(COCc3cnc(-c4ccccc4)nc32)C1 (stereo not given),-3.52,13.3,1.46,-2.12,4.44,-1.25,12.3,12.3,-8.33,2.5,-4.77
CC(=O)Nc1ccc(S(=O)(=O)NC(=O)CCC2CCCO2)cc1 (stereo not given),-9.79,10.8,-16.6,34.9,8.21,-16.8,6.31,-1.72,1.48,13.6,-16.9
